Bioassay records from PubChem.
Not all results are given here.
aSyn UTR act = Activators working through SNCA 5'UTR binding (MLPCN); activity score, % (tested at 7.5 µM), hits read low; alpha-synuclein 5'UTR reporter, activators screen; 300,000 compounds, 7.1% hits; in the data active = activity score below about -60%
* marks the source's active call; other numbers are inactive results.

For Cc1cccc(NC(=S)NC(=O)c2cccs2)n1 the results were aSyn UTR act -140*.
For Cn1c(SCc2ccc(C#N)cc2Cl)nc2ccccc21 the results were aSyn UTR act -176*.
COc1cccc(C2C(C#N)=C(N)OC(C(C)(C)C)=C2C#N)c1 (stereo unspecified) was read as aSyn UTR act -115*.
N#Cc1cc2cc3c(cc2nc1SCC(=O)N1CCCC1)OCCO3 was read as aSyn UTR act -85*.
`O=C(NCc1csc(-c2cccs2)n1)c1ccsc1` gave aSyn UTR act -112*.
`COC(=O)c1ccc(COC(=O)CCC(=O)c2cccs2)cc1` gave aSyn UTR act -84*.
Screening O=C(Cc1ccc([N+](=O)[O-])cc1)N/N=C/c1ccc([N+](=O)[O-])o1 returned aSyn UTR act 89.
`O=C(O)/C=C\C(=O)Nc1ccccc1C#Cc1ccc(Br)cc1` gave aSyn UTR act -290*.
Screening CC(C)n1c(CN(C)Cc2ccccc2)nc2c1c(=O)n(C)c(=O)n2C returned aSyn UTR act 64.
Screening COc1ccc(COc2cc(-c3cccc(OC)c3)nc3ccc(NC(=O)C(C)C)cc23)cc1 returned aSyn UTR act -135*.
Screening S=C(NCCc1cccc(Cl)c1)NC1CCCCC1 returned aSyn UTR act -118*.
`O=C(O)c1ccc(N/N=C/c2ccc3c(c2)OCO3)cc1` gave aSyn UTR act 94.
For O=C(Cc1cccs1)Nc1ccc(N2CCOCC2)cc1 the results were aSyn UTR act -97*.
Screening C#CC[N+](C)(C)CCCCCCCCCCCC returned aSyn UTR act 77.
Screening COc1cc(/C=C2/C(=N)N3N=C(CC(=O)N4CCOCC4)SC3=NC2=O)ccc1OCc1ccc(F)cc1 returned aSyn UTR act -102*.
CCOc1cccc2cc(-c3cn4cc(C)ccc4n3)c(=O)oc12 was read as aSyn UTR act -83*.
O=[N+]([O-])/C(C(Cl)=C(Cl)Cl)=C(/Sc1ccccc1)N1CCCCC1 was read as aSyn UTR act -78*.
`C=C(C)C1CC=C(C)/C(=N/Nc2ccccc2[N+](=O)[O-])C1` (stereo unspecified) gave aSyn UTR act -144*.
O=C1/C(=N\S(=O)(=O)c2cccs2)C([n+]2ccc(CCCc3ccccc3)cc2)=C([O-])c2ccccc21 was read as aSyn UTR act 91.
`COC(=O)c1ccc(NC(=O)c2ccc(C)cc2)o1` gave aSyn UTR act -75*.
Oc1ccccc1C1NN=C(c2ccccc2)S1 (stereo unspecified) was read as aSyn UTR act -80*.
Screening CCCC[n+]1ccn(C2=C([O-])c3ccccc3C(=O)/C2=N\S(=O)(=O)c2ccc(Cl)cc2)c1 returned aSyn UTR act 66.
Cc1ccc(/C=C/C(=O)c2ccc(O)cc2)cc1 was read as aSyn UTR act -309*.
Screening CCN(CC)C(=O)C(C)N(C#N)c1nc(Cl)nc(N(C)C)n1 (stereo unspecified) returned aSyn UTR act -122*.
`CC(C)Cc1cc(C(=O)Nc2ccc3c(c2)OCO3)no1` gave aSyn UTR act -184*.
For CCOC(=O)c1cc(-c2ccc(/C=C3/C(=O)N(c4ccc(C(=O)O)cc4)N=C3C)o2)ccc1Cl the results were aSyn UTR act -76*.
For O=C(Nc1ccc(Cl)cc1)c1csc(-c2ccncc2)n1 the results were aSyn UTR act -66*.
Screening C=C1C(=O)C=C[C@]2(C)C[C@@H]3OC(=O)[C@](C)(O)[C@H]3C[C@@H]12 returned aSyn UTR act -527*.
`Cc1nc2ccc(NC(=O)c3ccc([N+](=O)[O-])cc3)cc2[nH]1` gave aSyn UTR act -106*.
For COc1ccc(N=Cc2cccc(C)c2O)cc1Cl the results were aSyn UTR act -138*.
COc1ccccc1-c1cnn2c(NCc3ccccc3)cc(C)nc12 was read as aSyn UTR act -75*.
For Cc1ccoc1C(=O)Nc1ccc(CC(=O)O)cc1 the results were aSyn UTR act 84.
`N#CC(=C1CCCC1)c1nc(-c2cc3ccccc3oc2=O)cs1` gave aSyn UTR act -232*.
For O=C(Nc1cnn(Cc2ccccc2)c1)c1nc2ncccn2n1 the results were aSyn UTR act -66*.
For COc1ccc(/C(N)=N/OC(=O)CSc2ccccc2)cc1 the results were aSyn UTR act -162*.
Screening CCc1nnc(NC(=O)c2ccc(-c3ccccc3F)o2)s1 returned aSyn UTR act -65*.
Screening CN(N=Nc1cccc([N+](=O)[O-])c1)c1ccccc1 returned aSyn UTR act -108*.
For O=C(Nc1ccc(Oc2cccnc2)cc1)c1ccccc1F the results were aSyn UTR act -115*.
CNc1nc(N2CCc3ccccc32)ncc1F was read as aSyn UTR act -109*.
CCc1nnc(NC(=O)CSc2nc3c(cc2C#N)CCCC3)s1 was read as aSyn UTR act -91*.
`Cc1c(C(=O)N/N=C/c2c(O)ccc3ccccc23)nnn1-c1nonc1N` gave aSyn UTR act 63.
`CCOC(=O)c1sc(-c2ccc(Br)cc2)cc1N` gave aSyn UTR act -185*.
CCCOc1ccc(C(=O)C(CN2CCOCC2)c2ccccc2)cc1 (stereo unspecified) was read as aSyn UTR act -120*.
Screening Fc1ccc(N2CCN(c3cnc4ccccc4n3)CC2)cc1 returned aSyn UTR act -251*.
`O/N=C/c1ccc2ccccc2n1` gave aSyn UTR act -79*.
Screening CC(/C=N/Nc1ccc2nncn2n1)=C\c1ccccc1 returned aSyn UTR act -72*.
COc1ccc(-c2ccc(OC)cc2)cc1 was read as aSyn UTR act -120*.
For Cc1ccc2c(c1)COc1c3ccc(C(=O)NCCO)cc3nn1-2 the results were aSyn UTR act -158*.
`Nc1[nH]c(N=NC(=O)c2ccc(F)cc2)c2ccccc12` gave aSyn UTR act -147*.
`Cc1cc2c(cc1C)C(c1cc(Br)ccc1F)CC(=O)N2` (stereo unspecified) gave aSyn UTR act 65.
Screening Cc1cc(/C=C2\SC(=S)N(C)C2=O)c(C)n1-c1ccccc1O returned aSyn UTR act -126*.
For c1ccc2[nH]c(SCCN3CCOCC3)nc2c1 the results were aSyn UTR act -78*.
`Nc1cc2c(cc1O)CCCC2` gave aSyn UTR act -91*.
CCn1c(SCc2ccccc2Cl)nc2ccccc21 was read as aSyn UTR act -97*.
For CCc1ccc(NC(=O)c2sccc2-n2cccc2)cc1 the results were aSyn UTR act -64*.
`O=C(N/N=C/c1cc(Br)cs1)c1ccc2c(c1)OCCO2` gave aSyn UTR act -344*.
`Cc1cccc(-n2ncc3c(NCCCn4ccnc4)ncnc32)c1` gave aSyn UTR act -129*.
`O=c1c(=Nc2ccccc2O)c(=O)c2ccccc12` gave aSyn UTR act -112*.
For O=C(NNC(=S)Nc1ccc(F)cc1)c1ccccc1OC(F)F the results were aSyn UTR act -63*.
For Cc1ccc2nc(SC(C)C(=O)N3CCOCC3)[nH]c2c1 (stereo unspecified) the results were aSyn UTR act -94*.
CCN(CC)c1ccc(/C=N/NC(=O)c2c(Cl)cnn2C)c(O)c1 was read as aSyn UTR act 90.
C/C(=N\NC(=O)c1c(C)nc2ccccn12)c1ccco1 was read as aSyn UTR act -139*.
`COc1ccc(C2CC2/C(=N/O)c2ccccn2)cc1` (stereo unspecified) gave aSyn UTR act -86*.
